{
  "source": "paper PMC5540273",
  "about": "(PLoS ONE, 2017);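 further: KINOMEscan kinase panel screen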",
  "data": [
    {"tested_on": "PIKFYVE", "conditions": "concentration: 1 μM, replicates: in singlicate; n = 1", "units": {"%Inh": "%"}, "values": [
      {"smiles": "CC(C)c1nc(-c2cccc(NS(=O)(=O)c3c(F)cccc3F)c2F)c(-c2ccnc(Nc3ccc(N4CCOCC4)nc3)n2)s1", "note": "[GSK2008607]", "%Inh": 31},
      {"smiles": "O=C(NC1CCN(c2ccnc(Nc3ccc(F)cc3)n2)C1)c1cc2ccccc2s1", "note": "(stereo not drawn) [GSK1379716]", "%Inh": 4},
      {"smiles": "Nc1ncc(-c2cccnc2)c2scc(-c3ccc4c(c3)CCN4C(=O)Cc3ccccc3)c12", "note": "[GSK683281]", "%Inh": 0},
      {"smiles": "CC(C)(C)c1ccc2nccc(Nc3cccc(O)c3)c2c1", "note": "[GW856795]", "%Inh": 42},
      {"smiles": "COc1cccc(C2=C(Nc3ccc(Cl)c(C(=O)O)c3)C(=O)NC2=O)c1", "note": "[SB-390769]", "%Inh": 21},
      {"smiles": "Cc1ccc(F)c(C(=O)Nc2cccc(-c3nn4ccccc4c3-c3ccnc(Nc4cccc(F)c4)n3)c2)c1F", "note": "[GSK361061]", "%Inh": 0},
      {"smiles": "O=C(Nc1n[nH]c2nc(-c3ccc(O)cc3)ccc12)C1CC1", "note": "[SB-710363]", "%Inh": 0},
      {"smiles": "c1ccc(-c2n[nH]cc2Nc2ccnc3ccccc23)nc1", "note": "[GW694077]", "%Inh": 0},
      {"smiles": "CCn1c(-c2nonc2N)nc2c(C#CC(C)(C)O)ncc(OCCCCN)c21.O=C(O)C(F)(F)F.O=C(O)C(F)(F)F", "note": "[GSK507274]", "%Inh": 88},
      {"smiles": "O=C(Nc1cccc(-c2nn3ccccc3c2-c2ccnc(Nc3cccc(C(F)(F)F)c3)n2)c1)c1c(F)cccc1F", "note": "[GSK292658]", "%Inh": 1},
      {"smiles": "Nc1n[nH]c2cnc(-c3ccccc3)cc12", "note": "[SB-642124]", "%Inh": 0},
      {"smiles": "CN(c1ccc(NC(=O)Nc2cc(C(F)(F)F)ccc2F)cc1)c1ccnc(Nc2ccc(S(N)(=O)=O)cc2)n1", "note": "[GW809893]", "%Inh": 0},
      {"smiles": "Clc1ccc(-c2nn3ncccc3c2-c2ccnc(Nc3ccc4c(c3)OCCO4)n2)cc1", "note": "[GW829116]", "%Inh": 25},
      {"smiles": "Cn1cc(-c2[nH]c3cc(NC(=O)[C@H](N)C4CCCCC4)cc4c3c2C=NNC4=O)cn1", "%Inh": 1}
    ]},
    {"tested_on": "PIM1", "conditions": "concentration: 1 μM, replicates: in singlicate; n = 1", "units": {"%Inh": "%"}, "values": [
      {"smiles": "FC(F)(F)c1ccc(/C=C/c2cncnc2Nc2ccc3[nH]c(Cc4ccccc4)nc3c2)cc1", "note": "[GW709199]", "%Inh": 0},
      {"smiles": "O=C(Nc1cccc(-c2nn3ccccc3c2-c2ccnc(Nc3cccc(F)c3)n2)c1)c1c(F)ccc(F)c1Cl", "note": "[GSK357952]", "%Inh": 10},
      {"smiles": "O=C(Nc1ccccc1F)NC1CCN(c2ccnc(Nc3ccc(F)cc3)n2)CC1", "note": "[GSK1379800]", "%Inh": 0},
      {"smiles": "Cc1occc1-c1ncc(OC[C@@H](N)Cc2c[nH]c3ccccc23)cc1-c1ccc2[nH]nc(C)c2c1.O=C(O)C(F)(F)F", "note": "[GSK682037]", "%Inh": 39},
      {"smiles": "C[C@@H]1CC[C@@H](C(=O)Nc2ccccc2)CN1c1cc(-c2ccc3c(N)n[nH]c3c2)nc(N)n1", "note": "[GSK2286062]", "%Inh": 31},
      {"smiles": "Cl.NC(=O)c1cccc(Nc2nccc(Nc3ccc(Oc4c(Cl)cccc4Cl)c(Cl)c3)n2)c1", "note": "[GW659009]", "%Inh": 13},
      {"smiles": "Cc1ccc(C(=O)Nc2ccc(Nc3ccnc4cc(-c5nccs5)ccc34)cc2O)cc1.Cl", "note": "[GW494702]", "%Inh": 0},
      {"smiles": "CNC(=O)c1ccccc1Nc1nc(Nc2ccc(N3CCOCC3)cc2)ncc1Cl.Cl", "note": "[GSK1576028]", "%Inh": 45},
      {"smiles": "COc1cc(Nc2nccc(-c3c(-c4cccc(NC(=O)c5c(F)cccc5F)c4)nn4ccccc34)n2)cc(OC)c1OC", "note": "[GSK323521]", "%Inh": 17},
      {"smiles": "Nc1ncnc2c1nc(-c1ccccc1)n2-c1ccccc1", "note": "[SKF-97293]", "%Inh": 39},
      {"smiles": "Fc1ccc(-c2ncn(C3CCNCC3)c2-c2ccnc(Oc3ccc(-c4ccccc4)cc3)n2)cc1", "note": "[SB-245391]", "%Inh": 23},
      {"smiles": "Cl.Cl.NCC(NCc1ccc(-c2ccnc3[nH]ccc23)s1)c1ccccc1", "note": "(stereo not drawn) [GSK1321565]", "%Inh": 17},
      {"smiles": "CC(=O)N1CCN(c2ccc(Nc3nccc(-c4sc(C(C)C)nc4-c4cccc(NS(=O)(=O)c5cccc(Cl)c5)c4)n3)cn2)CC1", "note": "[GSK1660437]", "%Inh": 0},
      {"smiles": "COc1ccc(Nc2nccc(N3CCC(NC(=O)Nc4cccc(OC)c4)C3)n2)cc1", "note": "(stereo not drawn) [GSK1379742]", "%Inh": 0},
      {"smiles": "Cl.Cl.NCC(NC(=O)c1cc(-c2ccccc2)c(-c2ccnc3[nH]ccc23)s1)c1ccccc1", "note": "(stereo not drawn) [GSK1321561]", "%Inh": 0},
      {"smiles": "O=C(Nc1n[nH]c2cc(-c3ccoc3)ccc12)C1CC1", "note": "[SB-738481]", "%Inh": 0},
      {"smiles": "Cl.c1ccc(-c2ccc3c(Nc4ccc5[nH]ccc5c4)ccnc3c2)nc1", "note": "[GW440138]", "%Inh": 0},
      {"smiles": "COc1cc(Nc2nccc(-c3c(-c4cccc(NC(=O)c5c(F)cccc5F)c4)nn4ncccc34)n2)cc(OC)c1OC", "note": "[GSK327238]", "%Inh": 0},
      {"smiles": "CCCCc1nn2ncccc2c1-c1ccnc(Nc2ccc(N3CCN(C)CC3)cc2)n1", "note": "[GW684941]", "%Inh": 0},
      {"smiles": "Nc1ncc(-c2ccc3nccc(-c4ccncc4)c3c2)cc1S(=O)(=O)N1CCOCC1", "note": "[GSK1627798]", "%Inh": 0},
      {"smiles": "Cc1ccc(S(=O)(=O)Nc2ccc(Nc3nccc(Nc4cccc5[nH]ncc45)n3)cc2)cc1", "note": "[GSK581271]", "%Inh": 11},
      {"smiles": "COc1ccc(Nc2nccc(NCCNC(=O)c3cc4ccccc4s3)n2)cc1", "note": "[GSK1379896]", "%Inh": 8},
      {"smiles": "NCCCC(NC(=O)c1cc(Br)c(-c2ccnc3[nH]ccc23)s1)c1ccccc1.O=C(O)C(F)(F)F.O=C(O)C(F)(F)F", "note": "(stereo not drawn) [GSK1287544]", "%Inh": 59},
      {"smiles": "CC(C)c1nc(-c2cccc(NS(=O)(=O)c3c(F)cccc3F)c2F)c(-c2ccnc(Nc3ccc(N4CCOCC4)nc3)n2)s1", "note": "[GSK2008607]", "%Inh": 11},
      {"smiles": "O=C(NC1CCN(c2ccnc(Nc3ccc(F)cc3)n2)C1)c1cc2ccccc2s1", "note": "(stereo not drawn) [GSK1379716]", "%Inh": 20},
      {"smiles": "Nc1ncc(-c2cccnc2)c2scc(-c3ccc4c(c3)CCN4C(=O)Cc3ccccc3)c12", "note": "[GSK683281]", "%Inh": 0},
      {"smiles": "CC(C)(C)c1ccc2nccc(Nc3cccc(O)c3)c2c1", "note": "[GW856795]", "%Inh": 7},
      {"smiles": "COc1cccc(C2=C(Nc3ccc(Cl)c(C(=O)O)c3)C(=O)NC2=O)c1", "note": "[SB-390769]", "%Inh": 0},
      {"smiles": "Cc1ccc(F)c(C(=O)Nc2cccc(-c3nn4ccccc4c3-c3ccnc(Nc4cccc(F)c4)n3)c2)c1F", "note": "[GSK361061]", "%Inh": 24},
      {"smiles": "O=C(Nc1n[nH]c2nc(-c3ccc(O)cc3)ccc12)C1CC1", "note": "[SB-710363]", "%Inh": 45},
      {"smiles": "c1ccc(-c2n[nH]cc2Nc2ccnc3ccccc23)nc1", "note": "[GW694077]", "%Inh": 81},
      {"smiles": "CCn1c(-c2nonc2N)nc2c(C#CC(C)(C)O)ncc(OCCCCN)c21.O=C(O)C(F)(F)F.O=C(O)C(F)(F)F", "note": "[GSK507274]", "%Inh": 69},
      {"smiles": "O=C(Nc1cccc(-c2nn3ccccc3c2-c2ccnc(Nc3cccc(C(F)(F)F)c3)n2)c1)c1c(F)cccc1F", "note": "[GSK292658]", "%Inh": 0},
      {"smiles": "Nc1n[nH]c2cnc(-c3ccccc3)cc12", "note": "[SB-642124]", "%Inh": 38},
      {"smiles": "CN(c1ccc(NC(=O)Nc2cc(C(F)(F)F)ccc2F)cc1)c1ccnc(Nc2ccc(S(N)(=O)=O)cc2)n1", "note": "[GW809893]", "%Inh": 0},
      {"smiles": "Clc1ccc(-c2nn3ncccc3c2-c2ccnc(Nc3ccc4c(c3)OCCO4)n2)cc1", "note": "[GW829116]", "%Inh": 13},
      {"smiles": "Cn1cc(-c2[nH]c3cc(NC(=O)[C@H](N)C4CCCCC4)cc4c3c2C=NNC4=O)cn1", "%Inh": 39}
    ]}
  ]
}
